Screens as filed in PubChem BioAssay.
Sampled rows, rich in hits. Any-hit rate of the full collection: about 4.7%.
rCAG binder: binds r(CAG) RNA repeats | 1.3% of 370,000 active | AID 651821 | inhibition, % at 3 µM | r(CAG) RNA repeat, TO-PRO-1 dye displacement fluorescence;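 active = inhibition above the plate cutoff, the mean of all test compounds on that plate plus 3 SD, cut at about 35% in these data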;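 note: higher means more dye released from RNA so lower well fluorescence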
MPTP inh: permeability transition pore inhibition | isolated mouse mitochondria, Ca2+ swelling absorbance, 30 min | 1.4% of 360,000 active | inhibition, % at 10 µM | AID 602449;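 active = inhibition of 50% or more, scaled per plate between neutral and stimulator controls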
KLK7 zymogen act: activates the human kallikrein-7 zymogen; P49862; purified proKLK7, EDANS-DABCYL substrate fluorescence; 100% is mature enzyme control, 0% vehicle; activation, % at 7 µM; 0.9% of 370,000 active; AID 652039;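 active = activation above the mean of all tested compounds plus 3 SD, computed per campaign excluding outliers beyond control limits, cut at about 13% in these data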
ADAM10 inh: inhibits human ADAM10. O14672. recombinant ADAM10, EDANS/DABCYL FRET peptide cleavage, 3 h. inhibition, % at 7 µM. 0.62% of 370,000 active. AID 720582;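 active = inhibition above a per-campaign cutoff equal to the mean of compounds falling between control-based bounds plus 3 SD, cut at about 20% in these data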
Target sequence (O14672 214-748 limits assumed): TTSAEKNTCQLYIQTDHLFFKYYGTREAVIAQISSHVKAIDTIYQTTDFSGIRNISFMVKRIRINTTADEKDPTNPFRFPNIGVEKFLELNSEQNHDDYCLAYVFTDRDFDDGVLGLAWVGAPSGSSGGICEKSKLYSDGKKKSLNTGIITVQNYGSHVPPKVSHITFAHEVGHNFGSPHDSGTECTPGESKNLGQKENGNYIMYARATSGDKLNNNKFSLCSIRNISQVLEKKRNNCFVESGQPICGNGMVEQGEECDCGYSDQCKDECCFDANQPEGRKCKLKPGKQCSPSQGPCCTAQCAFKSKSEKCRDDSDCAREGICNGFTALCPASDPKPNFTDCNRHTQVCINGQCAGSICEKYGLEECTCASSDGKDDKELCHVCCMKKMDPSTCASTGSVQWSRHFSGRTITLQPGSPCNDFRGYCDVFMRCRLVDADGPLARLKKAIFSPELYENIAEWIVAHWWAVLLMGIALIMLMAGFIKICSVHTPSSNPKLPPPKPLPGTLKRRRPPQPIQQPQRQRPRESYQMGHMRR
ADAM17 inh: ADAM17 inhibition, QFRET primary screen; 0.83% of 370,000 active; recombinant ADAM17, EDANS/DABCYL FRET peptide cleavage; inhibition, % at 6.95 µM;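 active = inhibition above the mean of compounds lying between control limits plus 3 SD, set per campaign, cut at about 8.5% in these data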
Pemphigus Ab inh: blocks pemphigus antibody binding to human desmoglein-3 | P32926 | AID 588358 | binding (percent of control), % at 10 µM | 0.48% of 310,000 active | DSG3-coupled beads, scFv-anti-DSG3-GFP binding, flow cytometry; active compounds read low;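 active = binding more than 3 SD below its plate's average and above zero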;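 note: hits lower antibody fragment binding to DSG3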
MPTP counter: Rhodamine 123 counter-screen of mitochondrial pore hits | 78% of 5,000 active | inhibition, % at 10 µM | isolated mitochondria, membrane potential, Rhodamine 123 fluorescence | shares compounds with MPTP inh | AID 624504; in the data active = inhibition above about 22%
MPTP abs DR: dose response confirmation of mitochondrial permeability transition pore inhibitors; IC50, µM; isolated mitochondria swelling, absorbance; 58% of 780 active; shares compounds with MPTP inh; AID 651561; in the data active = IC50 below about 20 µM
MPTP cs DR: counter-screen for mitochondrial permeability transition pore inhibitors, dose response; shares compounds with MPTP inh; isolated mitochondria counterscreen, fluorescence read-out; IC50, µM; 49% of 780 active; AID 651564; in the data active = IC50 below about 80 µM
Numbers stand for hits; - = inactive; . = no result given.

SMILES	rCAG binder	MPTP inh	KLK7 zymogen act	ADAM10 inh	ADAM17 inh	Pemphigus Ab inh	MPTP counter	others
CC(C(=O)NC(C)(C)C)n1c(C(c2ccccc2)c2ccccc2)nc2ccccc21 (stereo not drawn)	-	-	-	-	-	.	.
Cc1onc(-c2c(Cl)cccc2Cl)c1C(=O)NCc1ccco1	-	71.9	-	-	-	-	-	MPTP abs DR=-;MPTP cs DR=-
O=C(c1nc2nc(-c3ccccc3)cc(C(F)(F)F)n2n1)N1CCOCC1	-	-	-	-	-	-	.
O=C1c2ccccc2NC(c2ccc(Br)o2)N1O (stereo not drawn)	-	-	-	-	-	-	.
CCCOc1ccc(-c2cc(C(C)=O)c3n(c2=O)CCC3)cc1	-	.	-	-	-	.	.
CC(C(=O)NCc1ccccc1)n1c(CSCCOc2ccccc2)nc2ccccc21 (stereo not drawn)	-	-	-	-	-	.	.
Cc1cc(/C=N/n2cnnc2)c(C)n1-c1ccc(OCc2ccc(Cl)cc2)cc1	-	114	-	-	-	-	100
Oc1ccc(Br)cc1-c1cc(-c2ccccc2Cl)[nH]n1	-	73.6	-	-	-	-	58.7
COc1ccc(NC(=O)c2ccc3c(=O)n(-c4ccc(OC)cc4OC)c(=S)[nH]c3c2)c(OC)c1	-	-	-	-	-	-	.
CCCCc1ccc(C2C3=C(CC(C)(C)CC3=O)NC3=C2C(=O)c2ccccc23)cc1 (stereo not drawn)	-	71	-	-	-	-	53
CN(C)c1ccc(C(=O)c2ccccc2C(=O)O)c(O)c1	-	-	-	-	-	-	.
O=C1/C(=C\c2ccc(-c3ccccc3Cl)o2)SC(=S)N1CC1CCCO1 (stereo not drawn)	-	-	-	-	-	-	.
CCCn1c(SCC(=O)Nc2nc3c(s2)CCCC3)nc2c1c(=O)n(C)c(=O)n2C	-	84.6	-	-	-	-	32.6
CCOc1ccc(NS(=O)(=O)c2cc(OC)ccc2OC)cc1	-	-	-	-	-	-	.
Oc1ccc(C[C@@H]2CNCCN2CCc2cc(C(F)(F)F)cc(C(F)(F)F)c2)cc1	-	94	-	-	-	-	-	MPTP abs DR=4.3;MPTP cs DR=-
Cc1csc2c(N3CCN(C(=O)c4ccc(C(C)(C)C)cc4)CC3)ncnc12	-	96.1	-	-	-	-	82.7
O=C(CSC1=NS(=O)(=O)c2ccccc2N1)Nc1ccccc1F	-	-	-	-	-	-	.
CCOC(=O)c1ccc(NC(=O)CCc2nc(-c3ccccc3Cl)no2)cc1	-	89	-	-	-	-	76
c1ccc(-c2cc(-c3nc4ccccc4[nH]3)c3ccccc3n2)cc1	-	98.0	-	-	-	-	83.4
CCCc1ccc(C2C3=C(CC(C)(C)CC3=O)NC3=C2C(=O)c2ccccc23)cc1 (stereo not drawn)	-	81	-	-	-	-	52
CC[n+]1c(/C=C/c2ccc(N(C)C)cc2)ccc2ccccc21	-	141.0	-	-	-	.	55.1
N=c1n(CCO)c2ccccc2n1CCOc1ccc(Cl)cc1Cl	-	87.0	-	-	-	-	-	MPTP abs DR=3.97;MPTP cs DR=28.8
O=C(Nc1nc2ccccc2s1)C1CCN(S(=O)(=O)c2cc([N+](=O)[O-])ccc2Cl)CC1	-	95.4	-	-	-	-	77.4
COc1ccc(CSc2nc(O)cc(=O)n2CC(C)C)cc1F	-	-	-	-	-	-	.
Oc1cccc(NC(=S)Nc2ccc(SC(F)F)cc2)c1	-	91.0	-	-	-	-	84.3
SMILES	rCAG binder	MPTP inh	KLK7 zymogen act	ADAM10 inh	ADAM17 inh	Pemphigus Ab inh	MPTP counter	others
O=C(CSc1nc(-c2ccccc2Cl)ns1)Nc1ccc2c(c1)OCO2	-	87.0	-	-	-	-	80.0
C=CC(=O)Nc1cccc(Oc2ccnc(Nc3ccc(N4CCN(C)CC4)cc3)n2)c1	-	-	-	-	-	-	.
OCC1SC(O)C(O)C(O)C1O (stereo not drawn)	-	.	-	-	-	.	.
CCOC(=O)c1c(N/C=C(\C#N)c2nc(-c3ccc(OC(C)=O)cc3)cs2)sc2c1CCC2	-	-	-	-	-	-	.
O=C(Nc1ccc(F)c(Cl)c1)c1cc(C2CCCCN2C(=O)CCc2ccccc2)on1 (stereo not drawn)	-	-	-	-	-	.	.
CCCN1C(=O)/C(=C/c2ccc(C)o2)SC1=Nc1ccc(OC)cc1	-	64.5	-	-	-	-	-	MPTP abs DR=-;MPTP cs DR=-
Cc1ccc2nc(N(CCCN(C)C)C(=O)COc3ccc(Cl)cc3)sc2c1	-	55.7	-	-	-	-	-	MPTP abs DR=4.23;MPTP cs DR=77.9
Cn1nccc1-c1coc2c(C(=O)NCc3ccccc3)cccc12	-	-	-	-	-	.	.
CN1C(=O)C(C)(C)c2cc(S(=O)(=O)N3CCCC(C(=O)Nc4ccc(Cl)cc4)C3)ccc21 (stereo not drawn)	-	-	-	-	-	-	.
CN1CCN(C(=O)c2ccc(C(C)(C)C)cc2)CC1	-	-	-	-	-	-	.
Cc1ccc(C)c(NC(=O)C(Sc2nc3ccc(C)cc3[nH]2)c2ccccc2)c1 (stereo not drawn)	-	84	-	-	-	-	92
Cc1cccc(C(=O)OCC(=O)c2c(C)[nH]c3ccccc23)c1O	-	-	-	-	-	-	.
CCCC[C@@H]1CNCCN1CCc1cccc2ccccc12	-	65	-	-	-	-	-	MPTP abs DR=12;MPTP cs DR=-
Cc1cc(OCC(=O)Nc2cccc(S(=O)(=O)NC3=NCCCCC3)c2)ccc1Cl	-	87	-	-	-	-	86
Oc1ccc(Br)cc1-c1cc(-c2ccccc2F)[nH]n1	-	63.3	-	-	-	-	57.7
COc1ccccc1-c1c(C(F)(F)F)oc2c(CN(C)C)c(O)ccc2c1=O	-	-	-	-	-	-	.
O=C(Nc1ccncc1)Nc1cccc(Cl)c1	-	57.3	-	-	-	-	95.3
O=S(=O)(NCC1CCCO1)c1ccc(-c2ccc(S(=O)(=O)NCC3CCCO3)cc2)cc1 (stereo not drawn)	-	86.4	-	-	-	-	100.7
O=C(Nc1ccccc1)Nc1ccc(Br)c(Cl)c1	-	78.8	-	-	-	-	85.2
Cc1csc2ncnc(N3CCN(C(=S)Nc4ccc(C(F)(F)F)cc4)CC3)c12	-	91.3	-	-	-	-	93.9
O=C(Nc1ccc(F)cc1)OCc1cn(Cc2c(F)cccc2F)nn1	-	.	-	-	-	.	.
COc1ccc2c(c1)c(C(C)=O)c(C)n2CCc1ccccc1	-	67	-	-	-	-	76
